From PubChem BioAssay
The sample as a whole holds a higher share of hits than the screen did.
Pf Dd2 growth = inhibitors of Plasmodium falciparum Dd2 growth | P. falciparum Dd2 growth, SYBR Green, 72 h | Potency, µM (highest dose often 28.9 µM), inactives show at the highest dose activity, negative = inhibition, hits mostly inhibitors | actives 4.3% (n = 120,000); active means well fitted inhibition curve with a large enough effect;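 further: plate controls were DMSO vehicle for no effect and reference drug for full effect; nearly all actives have a fitted effect of over 65% in size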
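Infected erythrocytes (Dd2, 0.3% parasitemia, 2.5% hematocrit final) are added to compound in RPMI-1640/Albumax II medium, grown 72 h at 37C in low oxygen, then lysed with saponin/Triton-X containing SYBR Green and read by fluorescence.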
* hit, by the source's call; i = inactive; [ ] = another dose, or the depositor's remark. Potency means the concentration at half of the fitted maximal effect.

SMILES	Pf Dd2 growth
COCC(=O)N[C@H]1CCN(C(=O)COC)[C@H](C(=O)N[C@H](Cc2ccccc2)C(N)=O)C1	11.5%[44.1 µM]
CCC(C)NC(=O)Cn1c(-c2cccs2)cc2cc(Cl)ccc21 (stereo not given)	-10.9%
O=C(c1nc(-c2ccc(F)cc2)c2cnccn12)N1CCN(c2ncccn2)CC1	i
CS(=O)(=O)N1CCCC1c1noc(CCC(=O)NCC2CC2)n1 (stereo not given)	-6.7%
O=C1CC(c2ccccc2)N(C(=O)CNC(=O)c2ccoc2)CCCCCCN1 (stereo not given)	-24.9%
CN1CCC(C(=O)N2Cc3ccccc3CC3(CCN(C)C3)C2)CC1 (stereo not given)	13.7%
OC1(CN2CCN(c3nccs3)CC2)CCCNC1 (stereo not given)	-3.7%
O=C([C@H]1C[C@H](Oc2ccccc2)CN1Cc1ccc2[nH]ccc2c1)N1CCOCC1	-0.8%
COC(=O)CO[C@@H]1CO[C@H]2[C@@H]1OC[C@@H]2NS(=O)(=O)c1cccc2cccnc12	8.9%[44.1 µM]
CCCN1C(=O)CC[C@H]2CN(C(=O)Cc3cnc(C)[nH]c3=O)CC[C@H]21	-4.0%
O=C(c1ccccc1F)N1CCCC2(CC(c3cccnc3)=NO2)C1 (stereo not given)	13.3%
COc1ccc(-c2cc(N3CCC(NC(=O)c4ccc(F)cc4F)CC3)n[nH]2)cc1	1.26µM*
O=C1CCCCC(C(=O)N2CCc3ccccc3C2)N1 (stereo not given)	-7.6%
COc1ccc(-c2n[nH]c3c2CC(=O)N(Cc2ccccn2)C3)cn1	7.4%[44.1 µM]
COc1ccc(-c2cc3nc(C)c(CCC(=O)N4CCN(c5cccc(Cl)c5)CC4)c(C)n3n2)c(OC)c1	10µM*
CCOc1cccc(CN2CCC3(CC2)CC(O)CCO3)c1 (stereo not given)	-24.8%
Cc1ccc(C2C=C(c3ccccc3)Nc3nc(NS(=O)(=O)c4ccc(C)cc4)nn32)cc1 (stereo not given)	-13.8%
CC(C)(C)CC(=O)Nc1nc2c(s1)C[C@@H]1[C@](C)(CO)[C@H](O)CC[C@@]1(C)[C@@H]2CC(=O)Nc1ccccc1	11.2µM*
COc1ccc(OC)c(NC(=O)CSc2ccc(-c3cccs3)nn2)c1	56.9%[5.79 µM]
COc1ccc(-c2nn3c(=O)cc(CN4CCN(C(=O)/C=C/c5ccccc5)CC4)nc3s2)cc1	-19.8%
O=C1N(Cc2ccc(F)cc2)C[C@H]2CN(CC3CC3)CCN12	-1.3%[44.1 µM]
CCCNC(=O)C1COC2(CCN(C(=O)c3ccccc3Cl)CC2)N1C(=O)c1ccc(OC)cc1 (stereo not given)	i
COc1ccc(NC(=O)CN2CCN(CC(=O)Nc3ccccc3F)CC2)c(OC)c1	-1.0%
COc1cccc(NC(=O)Nc2ccc3nc(N4CCN(C)CC4)cc(C)c3c2)c1	2.51µM*
Cc1ccc(C(=O)N2CCC(n3cc(-c4nc(C(C)C)no4)nn3)C2)cc1 (stereo not given)	-13.8%
SMILES	Pf Dd2 growth
Fc1ccc(CCNc2nccc(-c3cccnc3)n2)cc1	-27.2%
CCc1ccc(-n2c(=O)c3cccnc3n2CC(=O)NCc2ccc(F)cc2)cc1	-20.8%
COCc1nncn1C1CCN(S(=O)(=O)c2ccc(F)c(Cl)c2)CC1	2.7%
Cc1noc([C@@H]2CC(F)(F)CN2C(=O)c2ccc(F)cn2)n1	-14.9%
COC(=O)c1sc(-c2ccccc2)cc1NC(=O)c1cccc(Cl)c1	451.4%[5.79 µM]
COc1ccc(Nc2nccc3c(=O)cc(N4CCOCC4)oc23)cn1	i
Cc1cc2c(cc1C(=O)N1C[C@@H](CN(C)CCO)[C@@H](CO)C1)OCCO2	-20.5%
CN1[C@@H](CCC(=O)NCc2ccc(F)cc2)CNC(=O)[C@@H]2[C@H]1CCN2Cc1ccc(O)cc1	-23.2%
O=C(c1c(F)cccc1F)N1CCC(OC2CCN(Cc3ccccc3)CC2)CC1	11.2µM*
Cc1cc(CNC(=O)c2ccc3c(c2)n(CC2CC2)c(=O)n3C2CCCCC2)on1	i
CCN1CCN(C(=O)C2Cn3cccc3C(=O)N2C)CC1 (stereo not given)	18.1%
COc1cccc(NC(=O)[C@@H]2C[C@@H](c3ccc(F)cc3)N(CCOc3ccccc3)C2)c1	-10.5%[44.1 µM]
O=C(O)c1cncc(N2CCC3(CC2)CNC(C(=O)O)C3)n1 (stereo not given)	3.1%
Cc1nn(-c2ccc(C(F)(F)F)cc2)c(C)c1[C@@H]1C=C[C@@H](NC(=O)c2cccs2)C1	2.82µM*
CS(=O)(=O)N1C[C@@H](C(=O)Nc2ccc(N3CCOCC3)cc2)[C@H](c2ccncc2)C1	10.1%
COc1cncc(Nc2cnc3ccc(-c4cccc(CO)c4)nn23)c1	12.6µM*
CN(Cc1cn(C)c2ccccc12)C1CCc2nn(CC3CC3)c(=O)n2CC1 (stereo not given)	5.01µM*
CCOc1cccc(CN2CCC(C)(c3noc(C4CCOCC4)n3)CC2)c1	-12.4%
Cc1cccc(N2Cc3c(ncnc3N3CCC(N4CCOCC4)CC3)CN(C)C2=O)c1	12.4%
Cc1cc(NC(=O)c2cc3n(n2)CC(c2ccc4c(c2)OCO4)OC3)ccc1F (stereo not given)	-6.3%
COCC(=O)NC[C@H]1COCc2nc3cc(C(=O)OC)ccc3n21	i
CCC(=O)N(C1CCOCC1)C1CCN(S(=O)(=O)c2ccc3c(c2)CCC3)CC1	-21.8%
CCc1noc(-c2cn(C3CCCN(C(=O)c4ccc(C)s4)C3)nn2)n1 (stereo not given)	-17.1%
